From PubChem BioAssay (NCI) come the findings set out here.

Test [1] can be described thus: NCI Yeast Anticancer Drug Screen. Data for the rad50 strain (AID 155).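 Further: 0% = growth of vehicle-only cultures of the same strain.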 To be noted: S. cerevisiae rad50 strain growth inhibition; at 50.0 µM; stronger effect = higher value. The method in brief:
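Inhibition values express reduced yeast growth in compound-treated cultures relative to vehicle-treated controls.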

A short description of test [2]: NCI Yeast Anticancer Drug Screen. Data for the mec2-1 strain (AID 157). The note with it: S. cerevisiae mec2-1 strain, at 50.0 µM, stronger effect = higher value. An outline of the steps: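 Test agents were screened against the mec2-1 yeast strain, with defined DNA repair or cell cycle alteration. Growth was scored as inhibition against vehicle-only controls.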
The nature of test [3]: NCI Yeast Anticancer Drug Screen. Data for the sgs1 mgt1 strain (AID 161).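 Further: 0% = growth of cultures given vehicle only.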 The note with it: S. cerevisiae sgs1 mgt1 strain, at 50.0 µM, stronger effect = higher value. The method in brief:
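Read-out: growth inhibition vs vehicle controls. Cells: mutant yeast strain deficient in DNA damage repair.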

Test [4] can be described thus: NCI Yeast Anticancer Drug Screen. Data for the cln2 rad14 strain (AID 165).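 Further: 0% = growth equal to vehicle treated cultures.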 To be noted: S. cerevisiae cln2 rad14 strain, at 50.0 µM, stronger effect = higher value. The method in brief:
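Growth of compound-exposed yeast (cln2 rad14 genotype) measured and expressed as inhibition relative to vehicle.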

A short description of test [5]: NCI Yeast Anticancer Drug Screen. Data for the bub3 strain (AID 167). The note with it: S. cerevisiae bub3 mutant strain, at 50.0 µM, stronger effect = higher value. The method in brief: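 Steps: expose the mutant yeast strain to compound; grow alongside vehicle-treated cultures; measure growth; express inhibition against the vehicle cultures.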
Test [6] can be described thus: NCI Yeast Anticancer Drug Screen. Data for the mlh1 rad18 strain (AID 175). To be noted: S. cerevisiae mlh1 rad18 strain growth inhibition; at 50.0 µM; stronger effect = higher value. An outline of the steps: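 In this whole-cell yeast screen, a strain with altered DNA damage repair is challenged with compound, and its growth is measured against matched vehicle-treated controls.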

Molecules are shown by their SMILES. Compounds without any hit were thinned out: in the full panel of roughly 79,000, 15% have a hit. Unmarked numbers belong to inactive results. Activity calls are given as the source filed them. No stated cut-off is given here; in the data, active means growth inhibition above about 70%; inactive means the rest. Where a SMILES comes first, the peptide text is derived from it. [ ]: non-standard residue; d: D form. ξ: configuration not given here. ξPhe(4-N(CH2CH2Cl)2) = NC(Cc1ccc(N(CCCl)CCCl)cc1)C(=O)O

Consider `CCCc1ccc(CCN)cc1`, for which the growth inhibition was -8.55% in test [1]; -9% in test [2]; -15.1% in test [3]; -9.45% in test [4]; -2.3% in test [5]; -23.2% in test [6].
`COC(=O)/C=C/c1ccc(Cl)cc1`: the growth inhibition in test [1] is -7%; in test [2] it was -1.8%; in test [3], 0.5%; in test [4], -36.5%; in test [5] it was -10.2%; in test [6] it was -7.4%.
Turning to `CC1=CC2=C(C)C3(CC3)[C@@](C)(O)C(=O)C2=C1`, the growth inhibition in test [1] was 45.5%; in test [2], 14.3%; in test [3] it was 55.8%; in test [4], 23.9%; in test [5] it was 26.9%; in test [6] it was -15.2%.
On to `CCOC(=O)C(N)C[S][Sn]([CH3])([CH3])[Cl]` (stereo not given), for which the growth inhibition was 19.1% in test [1]; 21.8% in test [2]; 20.6% in test [3]; 18.2% in test [4]; 21.7% in test [5]; -26.6% in test [6].
For `[CH3][Sn]([CH3])([Br])[CH2]CCCBr`, the growth inhibition in test [1] was 98.9% (active); in test [2] it was 99.5% (active); in test [3], 99.4% (active); in test [4], 98.7% (active); in test [5], 99.1% (active); in test [6], 99.3% (active).
As to `CN(C)P(=S)(CCPc1ccccc1)N(C)C` (stereo not given), the growth inhibition in test [1] was -13.5%; in test [2], -23.6%; in test [3], -12.8%; in test [4] it was 2.95%; in test [5], -5.75%; in test [6] it was -5.8%.
With `CCOC(=O)C12CCC(=O)C=C1CN(C)CC2` (stereo not given), the growth inhibition was -2.25% in test [1]; 0.1% in test [2]; -3.3% in test [3]; -17.1% in test [4]; -13.2% in test [5]; 0.8% in test [6].
`CCC(=O)C(c1ccccc1)(c1ccccc1)C(C)CN(C)C` (stereo not given): the growth inhibition is -8.7% in test [1]; -9.2% in test [2]; 9.35% in test [3]; -5.55% in test [4]; -4.9% in test [5]; -6.35% in test [6].
`CCOC(=O)/C(C#N)=C(/SC)N1CC1`: the growth inhibition was 1.9% in test [1]; 12% in test [2]; 1.4% in test [3]; -7.2% in test [4]; 6.8% in test [5]; -2% in test [6].
On to `COc1ccc(C2=CCN(c3ccc(C)cc3)P(=O)(N(CCCl)CCCl)O2)cc1` (stereo not given), for which the growth inhibition was 46.8% in test [1]; 74% (active) in test [2]; 68.9% in test [3]; 81.1% (active) in test [4]; 90.8% (active) in test [5]; 77.4% (active) in test [6].
As for `CCN(c1ccccc1)P(I)(c1ccccc1)(c1ccccc1)c1ccccc1`, the growth inhibition in test [1] is 98.7% (active); in test [2], 99.5% (active); in test [3], 99.3% (active); in test [4], 98.6% (active); in test [5] it was 98.2% (active); in test [6], 99% (active).
Take `Cc1ccc(NN=O)nc1`: the growth inhibition in test [1] was -13.9%; in test [2], 3.15%; in test [3], -3.9%; in test [4], 15.2%; in test [5], -10.6%; in test [6], -13.8%.
As to `CCOc1ccc2ccccc2c1OP(=O)(OCC)OCC`, the growth inhibition in test [1] is 23.9%; in test [2], 22%; in test [3], 38.9%; in test [4] it was 29.6%; in test [5] it was 40.4%; in test [6], 25.6%.
Take `O=[As](O)(O)c1cccc(O)c1`: the growth inhibition in test [1] was -6.8%; in test [2], -7.25%; in test [3], -8.65%; in test [4] it was 3.7%; in test [5] it was 9.25%; in test [6], -16.1%.
With `Cn1nnc(-c2nnn(C)n2)n1`, the growth inhibition was -19.1% in test [1]; -12.5% in test [2]; -8.65% in test [3]; -14.8% in test [4]; -15.9% in test [5]; -19.6% in test [6].
As to `NNC(N)=O`, the growth inhibition in test [1] is 1.3%; in test [2], 23.1%; in test [3] it was -38.9%; in test [4], -18.3%; in test [5] it was -13.2%; in test [6], -14.8%.
In the case of `CCC1(CCNC(=O)CCl)C(=O)NC(=O)NC1=O`, the growth inhibition is 3.05% in test [1]; -4.5% in test [2]; 6.8% in test [3]; -38.1% in test [4]; 4.55% in test [5]; -8.6% in test [6].
In the case of `CSP(N)(=O)OC(C)C` (stereo not given), the growth inhibition in test [1] is -16.9%; in test [2] it was 11.8%; in test [3] it was -15.6%; in test [4], -23.6%; in test [5] it was -33.6%; in test [6], 15.8%.
`CCOC(=O)C(Cc1ccc(N(CCCl)CCCl)cc1)NC(=O)C(Cc1ccccc1)NC(=O)C(NC(=O)CNC(=O)C1CCCN1)C(C)C` (stereo not given) (H-PGVF[ξPhe(4-N(CH2CH2Cl)2)]-OEt; configuration not given here): the growth inhibition in test [1] is -4.6%; in test [2], 11.8%; in test [3] it was 20.3%; in test [4], 3.35%; in test [5], 6.1%; in test [6], 29.6%.
As to `Clc1ccc(N2CCN(c3ccc(Cl)cc3)CC2)cc1`, the growth inhibition in test [1] was -20.1%; in test [2] it was 1.45%; in test [3], -6.75%; in test [4], 1.25%; in test [5], -6.9%; in test [6], 6.05%.
